According to the supplement of paper PMC9948646:

System: gramicidin D channels in DC22:1PC lipid vesicles (bilayer-modifying potency)
Assay: initial Tl+ fluorescence quench rate relative to no-drug control (NormRate, gramicidin monomer-dimer shift) (ratio (fold of control)); higher = stronger bilayer-modifying effect (equilibrium shifted toward conducting dimers), active = 1.5 or more
Conditions: 10 µM; lipid concentration 50 µM; temperature: 25 °C
Protocol: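 Stopped-flow fluorescence quench assay: ANTS-loaded DC22:1PC large unilamellar vesicles doped with gramicidin D (1:2000), 50 µM lipid, equilibrated 10 min with 10 µM drug (0.1% DMSO), mixed with Tl+ quench buffer at 25°C. Initial quench rate (Tl+ influx) was fitted with a modified stretched exponential and normalised to the no-drug control rate (NormRate); duplicates from two independent LUV preparations (triplicates for 7 drugs).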

Initial Tl+ fluorescence quench rate, active:
O=S(=O)(c1ccc(Cl)cc1)N1CCN(C(=S)NCc2ccco2)CC1 1.54
Cc1nn(C(=O)Nc2cccc(C(F)(F)F)c2)c(C)c1Sc1ncccn1 2
CC(C)[C@H](C(=O)Nc1ccc(S(=O)(=O)N(C)C)cc1)c1ccc(Cl)cc1 4.3
CC(C)(C)c1cnc(NC(=O)c2ccccc2O)s1 2.31
Brc1cncc(-c2cc(NCCCn3ccnc3)nc(-c3ccccc3)n2)c1 2.73
CCOc1ccccc1N[C@H](C)C(=O)Nc1cc(C(F)(F)F)ccc1N1CCOCC1 1.72
NCCN(C(=O)c1ccc(Cl)cc1Cl)c1ccc(OCc2ccc(Cl)cc2)cc1 5.93
O=C(OCc1ccccc1)N1CCC(c2cc(-c3ccncc3)c(-c3ccc(F)cc3)[nH]2)CC1 2.36
CC(C)[C@H](NC(=O)Cc1cccc2ccccc12)C(=O)Nc1cccc(C#N)c1 1.74
O=C(NCCc1ccccc1)c1cc(-c2cccnc2)cnc1NCC1CC1 2
[H]/N=C(/N)Nc1ccc(-c2ccc(-c3ccc(N=C(N)N)c(Cl)c3)o2)cc1Cl 1.59
COc1ccc([C@H]2CC(c3cccs3)=NN2C(=O)c2ccco2)cc1OC 1.86
CC[C@@H]([C@H](C)O)n1ncn(-c2ccc(N3CCN(c4ccc(OC[C@@H]5CO[C@@](Cn6cncn6)(c6ccc(F)cc6F)C5)cc4)CC3)cc2)c1=O 7.69
CCOC(=O)NC(=O)c1ccsc1NC(=O)c1nc2ccccc2s1 3.21
O=C(NCCN1CCCC1)c1cc(NCCCCN2CCC(F)(F)CC2)nc2ccc(Cl)cc12 1.92

Initial Tl+ fluorescence quench rate, inactive:
Cc1ccc2nc(Cl)c(CNCc3cccs3)cc2c1 1.03
N#Cc1nc(-c2ccccc2F)oc1NCCc1ccccc1 1.04
COc1ccc(-c2cncc3ccc(C(=O)NCCCn4ccnc4)nc23)cc1 1.03
O=C(N[C@H]1CCN(c2ccnc3ccccc23)C1)c1cccc(C(F)(F)F)c1 1.27
O=C(COc1cccc(F)c1)Nc1nc(-c2ccccn2)cs1 1.16
COc1ccccc1[C@H](C)NCC(=O)Nc1cc(C(F)(F)F)ccc1Cl 1.17
CCCc1ccc(S(=O)(=O)Nc2ccc(CN3CCN(CC4CC4)CC3)cc2)cc1 1.42
CCc1nc2ccc(Cl)cn2c1C(=O)NCc1ccc(N2CCC(c3ccc(OC(F)(F)F)cc3)CC2)cc1 1.09
COC(=O)C1=C(C)NC(C)=C(C(=O)OC(C)C)[C@@H]1c1cccc2nonc12 1.33
NC(=O)c1cc(-c2ccsc2)ccc1OCCOc1ccccc1 1.14
O=C(Nc1cccnc1)c1c(O)c2cccc3c2n(c1=O)CC3 1.07
N#Cc1ccc(-c2cnc(N)c(-c3ccc(C(N)=O)cc3)n2)cc1 1.28
CS(=O)(=O)N1CCC(Cn2nc(Cc3cccc4ccccc34)c3c(N)ncnc32)CC1 1.47
C[C@H]1c2cccc(O)c2C(=O)C2=C(O)[C@]3(O)C(=O)C(C(N)=O)=C(O)[C@@H](N(C)C)[C@@H]3[C@@H](O)[C@@H]21 1.02
CC(C)(CN)c1nc(-c2ccc(Cl)c(O)c2)c(-c2ccnc(N)n2)[nH]1 1.15
COc1ccc(CCN2CCC(NCc3cccc(N(C)C)c3)CC2)cc1 1.07
O=C(Nc1cccc(-c2ccc(NCCCN3CCCC3)nc2)c1)c1ccccc1 1.2
Nc1ncnc2c1c(-c1cnc3ccccc3c1)nn2CC1CCNCC1 1.07
Cc1ccc(-c2nc(CN(Cc3ccccn3)C(C)C)cs2)o1 1.21
O=C(Nc1nc(-c2ccccn2)cs1)c1cncn1-c1ccccc1 1.1
Cc1cc(C)n(-c2ccc(NC(=O)C3CCN(Cc4cnc(C)s4)CC3)cc2)n1 1.01
CCNC(=O)[C@H](C)Nc1nc(-c2cccnc2)nc2sc(C)c(C)c12 1.08
O=C(Nc1ccc(N2CCNCC2)nc1)c1oc(-c2ccccc2)nc1C(F)(F)F 1.47
